Results taken from PubChem BioAssay (Tox21).
Results filed as inconclusive are left out. Entries that show only a call come without a potency. Activity calls are given as the source filed them. Unless noted, calls follow the shape of the dose curve; as a rule, active = well fitted curve in the direction sought with a large enough effect in the repeat runs; inconclusive = weak or mixed curves; inactive = no such curve, though single readings can be large; an effect the other way counts as inactive or inconclusive.

Tests used:
[1] = qHTS assay to identify small molecule antagonists of the vitamin D receptor (VDR) signaling pathway - cell viability counter screen (AID 743225); also: nearly all actives have a fitted effect of over 50% in size
How it was run: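 HEK293T VDR-bla; cpd + 1a,25-(OH)2D3 3 nM final, 16 h 37C/5% CO2; B/G FRET substrate 2 h RT; then CellTiter-Glo 30 min RT, luminescence.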

[2] = qHTS assay to identify small molecule agonists of the NFkB signaling pathway (AID 1159509; active = well fitted curve in the direction sought with a large enough effect in the signal ratio in the repeat runs, not every such curve was filed as active; the % refers to the signal ratio; also: series mostly up to about 61 µM)
How it was run: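 After overnight attachment, reporter cells received test compounds, DMSO or positive controls and were incubated 5 hr at 37 C. FRET substrate was then added for 1.5 hr at room temperature before dual-emission fluorescence reading.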

[3] = qHTS assay to identify small molecule agonists of the NFkB signaling pathway - cell viability counter screen (AID 1159515; calls by dose curve; also: series mostly up to about 61 µM; nearly all actives have a fitted effect of over 55% in size)
How it was run: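 Viability in NFkB-bla ME-180 cells was measured by CellTiter-Glo luminescence, 30 min room temperature, in wells already treated 5 hr with compounds and read for reporter FRET.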

[4] = qHTS assay to identify small molecule agonists of the endoplasmic reticulum stress response signaling pathway (AID 1159516; active = well fitted activation curve with a large enough effect in the signal ratio in the repeat runs, not every such curve was filed as active; the % refers to the signal ratio)
How it was run: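 ER stress element reporter (bla) in HeLa. 1,500 cells/well, overnight attachment; 5 hr compound; 2 hr RT substrate; dual-emission fluorescence.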

[5] = qHTS assay to identify small molecule antagonists of the retinoid-related orphan receptor gamma (ROR-gamma) signaling pathway - cell viability counter screen (AID 1159520); also: nearly all actives have a fitted effect of over 50% in size
How it was run: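 Tet-on ROR gamma CHO cells (1,000/well) were plated 4 hr, given compounds in DMSO for 2 hr at 37 C, then induced with 1 uM final doxycycline for 16 hr. Viability was read as ATP by CellTiter-Glo luminescence after 30 min.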

[6] = target: Nuclear receptor ROR-gamma (Homo sapiens) (UniProt P51449); test: qHTS assay to identify small molecule antagonists of the retinoid-related orphan receptor gamma (ROR-gamma) signaling pathway (AID 1159521;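 also: CHO cells with doxycycline inducible ROR-gamma driving an RORE luciferase reporter; top concentration of the series differs between compounds; nearly all actives have a fitted effect of over 50% in size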)
How it was run: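 Cells were plated, rested 4 h at 37 C, exposed to compounds for 2 h, then given 1 uM final doxycycline hyclate to induce RORγ expression. After 16 h, ONE-Glo luminescence from the ROR response element reporter was measured.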

[7] = qHTS assay to identify small molecule agonists of the AP-1 signaling pathway - cell viability counter screen (AID 1159525; calls by dose curve; also: nearly all actives have a fitted effect of over 55% in size)
How it was run: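 ME-180 AP-1-bla, 2500 cells/well, Opti-MEM + 0.5% dialyzed FBS; overnight 37 °C; cpd 15-pt titration, 5 h 37 °C; CellTiter-Glo 30 min RT; luminescence read; normalised to TOAB and DMSO controls.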

[8] = qHTS assay to identify small molecule agonists of the AP-1 signaling pathway (AID 1159526; calls by dose curve)
[9] = qHTS assay to identify small molecule agonists of the RXR signaling pathway - cell viability counter screen (AID 1159529);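 also: HEK 293T cells carrying an RXR-alpha UAS beta-lactamase reporter; series mostly up to about 77 µM; nearly all actives have a fitted effect of over 50% in size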
How it was run: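 Steps: seed RXR-alpha-UAS-bla HEK 293T cells in assay medium containing 2% charcoal-stripped FBS; incubate 5 hr; add compounds in DMSO; incubate 16 hr at 37 C; after the bla read, add CellTiter-Glo and read luminescence at 30 min.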

[10] = qHTS assay to identify small molecule antagonists of the retinoid acid receptor (RAR) signaling pathway - cell viability counter screen (AID 1159551); also: nearly all actives have a fitted effect of over 35% in size
How it was run: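 Following overnight attachment, C3RL4 reporter cells received DMSO-dissolved compounds and then retinol (1 uM final). Six hours later at 37 C, ATP content was measured by CellTiter-Glo luminescence.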

[11] = qHTS assay to identify small molecule antagonists of the retinoic acid receptor (RAR) signaling pathway (AID 1159552; also: nearly all actives have a fitted effect of over 50% in size)
How it was run: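 Retinol at 1 uM final stimulated RARE-luciferase expression in C3RL4 cells exposed to test compounds for 6 hr at 37 C. Reduced luminescence, read 30 min after detection reagent, indicated pathway antagonism.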

[12] = qHTS assay to identify small molecule agonists of the retinoic acid receptor (RAR) signaling pathway (AID 1159553); also: potency is read from the fitted curve at half-maximal effect
How it was run: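 Cell line C3RL4, RARE luciferase reporter. Treatment: compounds in DMSO, 6 hr, 37 C, 5% CO2, after overnight plating. Detection: luminescence, 30 min RT after reagent.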

[13] = qHTS assay to identify small molecule agonists of the endoplasmic reticulum stress response signaling pathway - cell viability counter screen (AID 1159517; calls by dose curve)
How it was run: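 Luminescence readout: CellTiter-Glo, 30 min RT, same wells as the ESRE-bla reporter read. HeLa ESRE-bla, 1,500 cells/well, o/n 37 C; cpd 5 hr 37 C/5% CO2.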

[14] = target: Retinoic acid receptor RXR-alpha (Homo sapiens) (UniProt P19793); test: qHTS assay to identify small molecule agonists of the RXR signaling pathway (AID 1159527; calls by dose curve; also: nearly all actives have a fitted effect of over 35% in size; also: potency is read from the fitted curve at half-maximal effect)
How it was run: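 Cells plated at 2,000/well, rested 5 hr at 37 C, pin-dosed with DMSO compound solutions, incubated 16 hr, then loaded with B/G FRET substrate for 2 hr at RT before dual-emission fluorescence reading.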

Retinoic acid receptor RXR-alpha (Homo sapiens), sequence (P19793 whole entry, looked up): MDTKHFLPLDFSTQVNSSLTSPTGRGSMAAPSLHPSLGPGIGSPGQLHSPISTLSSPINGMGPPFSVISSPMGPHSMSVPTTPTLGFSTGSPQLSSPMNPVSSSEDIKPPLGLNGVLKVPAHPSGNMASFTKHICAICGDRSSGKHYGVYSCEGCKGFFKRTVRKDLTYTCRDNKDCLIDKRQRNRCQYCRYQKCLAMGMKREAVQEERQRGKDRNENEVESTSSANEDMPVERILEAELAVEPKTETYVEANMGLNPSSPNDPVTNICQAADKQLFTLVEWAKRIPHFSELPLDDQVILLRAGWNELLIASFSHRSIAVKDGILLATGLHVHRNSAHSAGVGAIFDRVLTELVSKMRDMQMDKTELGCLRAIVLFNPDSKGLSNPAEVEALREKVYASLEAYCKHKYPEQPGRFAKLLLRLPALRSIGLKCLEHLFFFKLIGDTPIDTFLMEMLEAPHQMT

| Compound | Potency [1] | outcome [2] | outcome [3] | outcome [4] | Potency [5] | Potency [6] | Potency [7] | outcome [8] | Potency [9] | Potency [10] | Potency [11] | Potency [12] | Potency [13] | Potency [14] |
| --- | --- | --- | --- | --- | --- | --- | --- | --- | --- | --- | --- | --- | --- | --- |
| COc1cc(CCN)cc(OC)c1OC | inactive | inactive | inactive | inactive | inactive | inactive | inactive | inactive | inactive | inactive | inactive | inactive |  |  |
| CNC(=O)O/N=C(/CSC)C(C)(C)C | inactive | inactive | inactive |  | inactive | inactive | inactive | inactive |  | inactive | inactive | inactive | inactive | inactive |
| CC(C)(C)C(=O)Cl | inactive | inactive | inactive |  | inactive | inactive | inactive | inactive |  | inactive | inactive | inactive |  | inactive |
| CCN[C@H](C)Cc1cccc(C(F)(F)F)c1 | inactive | inactive | inactive |  | inactive | inactive | inactive | inactive | inactive | inactive | inactive |  | inactive | inactive |
| CC(C)(N)Cc1ccccc1Cl | inactive | inactive | inactive |  | inactive | inactive | inactive | inactive | inactive | inactive | inactive | inactive | inactive | inactive |
| NNCc1ccccc1 | inactive | inactive | inactive |  | inactive | inactive | inactive | inactive | inactive | inactive | inactive | 2.48 µM (active) | inactive | 22.3 µM (active) |
| O=C(O)C(Br)(Br)Br | inactive | inactive | inactive |  | inactive | inactive | inactive | inactive | inactive | inactive | inactive | inactive | inactive | inactive |
| CN1COCN(Cc2cnc(Cl)s2)/C1=N\[N+](=O)[O-] | inactive | inactive | inactive | inactive | inactive | inactive | inactive | inactive |  | inactive | inactive | inactive |  |  |
| O=C(CCl)NCO | inactive | inactive | inactive | inactive | inactive | inactive |  | inactive | inactive | inactive | inactive | inactive |  |  |
| CCOC(=O)NC(C)(C)Cc1ccc(Cl)cc1 | inactive | inactive | inactive |  | inactive | inactive | inactive | inactive | inactive | inactive | inactive | inactive | inactive | inactive |
| Nc1c(Cl)c(F)nc(OCC(=O)O)c1Cl | inactive | inactive | inactive | inactive | inactive | inactive |  | inactive |  |  | inactive | inactive |  | inactive |
| NC1(c2ccccc2)CCCCC1 | inactive | inactive | inactive | inactive | inactive | inactive | inactive | inactive | inactive | inactive | inactive | inactive |  |  |
| O=C(O)CBr | inactive | inactive | inactive |  | inactive | inactive | inactive | inactive | inactive | inactive | inactive | inactive | inactive |  |
| BrCC1CO1 (stereo unspecified) | inactive | inactive | inactive |  | inactive | inactive | inactive | inactive | inactive | inactive | inactive | inactive | inactive | inactive |
| NCCOS(=O)(=O)O | inactive | inactive | inactive |  | inactive | inactive |  | inactive | inactive | inactive | inactive | inactive | inactive | inactive |
| CCN[C@@H](C)Cc1ccccc1 | inactive | inactive |  | inactive | inactive | inactive | inactive | inactive | inactive | inactive | inactive | inactive | inactive | inactive |
| CCC1(c2ccccc2)C(=O)N(COC)C(=O)N(COC)C1=O | inactive | inactive | inactive |  | inactive | inactive |  | inactive | inactive | inactive | inactive | inactive | inactive | inactive |
| CCCC(C)(COC(N)=O)COC(N)=O | inactive | inactive | inactive |  | inactive | inactive | inactive | inactive |  | inactive | inactive |  | inactive | inactive |
| c1ccc2c(c1)CCNC2 | inactive | inactive | inactive | inactive | inactive | inactive | inactive | inactive | inactive | inactive | inactive | inactive |  |  |
| CCOC(=O)CCl |  | inactive | inactive |  | inactive | inactive | inactive | inactive |  | inactive | inactive | inactive | inactive | inactive |
| CCNc1nc(NCC)nc(SC)n1 | inactive | inactive |  | inactive | inactive | inactive | inactive | inactive | inactive |  | inactive | inactive | inactive | inactive |
